Screening results from PubChem.
BoNT F protease – inhibitors of Botulinum neurotoxin F light chain protease. actives 0.22% (n = 360,000). inhibition, % at 10 µM. Multiplex microsphere protease cleavage assay, flow cytometry. AID 588497; in the data active means inhibition above about 35%, passing the limit was not always enough; inconclusive means no clear call, values can overlap the other calls; further: plate controls were buffer without enzyme for full effect and enzyme alone for no effect
Autofluor counter – flagged as autofluorescent in microsphere protease counterscreen. compound autofluorescence counterscreen, microsphere flow cytometry; active compounds read high. fluorescence intensity (test concentration not listed). actives 3.1% (n = 360,000). AID 624483; in the data active means fluorescence intensity above about 16000; inconclusive means no clear call, values can overlap the other calls
MazF activator – increases E. coli MazEF RNase cleavage of RNA | FAM/BHQ RNA-DNA oligo cleavage fluorescence, 5 h | actives 0.32% (n = 350,000) | AID 504720 | P0AE70 | activation, % at 20 µM; in the data active means activation above about 50%
Target sequence (P0AE70 whole entry, looked up): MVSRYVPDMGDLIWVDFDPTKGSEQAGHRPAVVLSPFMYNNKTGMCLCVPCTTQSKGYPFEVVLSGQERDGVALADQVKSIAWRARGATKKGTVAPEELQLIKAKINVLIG
Anthrax LF inh2 – blocks Bacillus anthracis lethal factor protease; P15917; multiplex microsphere protease cleavage assay, LF; inhibition, % at 10 µM; actives 0.12% (n = 360,000); AID 588501; further: plate controls were buffer without enzyme for full effect and enzyme alone for no effect
BoNT A protease – blocks Botulinum neurotoxin A light chain protease. actives 0.17% (n = 360,000). AID 588499. multiplex microsphere protease substrate cleavage, flow cytometry. inhibition, % at 10 µM; further: plate controls were buffer without enzyme for full effect and enzyme alone for no effect
BoNTA LC inh 1 – blocks botulinum neurotoxin A light chain protease; shares compounds with BoNT F protease; multiplex microsphere protease assay, flow cytometry; actives 3% (n = 720); AID 602139; inhibition, % at 10 µM; in the data active means inhibition above about 32%
BoNT-F LC CP1 – blocks botulinum neurotoxin F light chain protease | shares compounds with BoNT F protease | multiplex microsphere protease cleavage assay, flow cytometry | inhibition, % at 10 µM | 720 tested, under 10 active; call rule not given here
Anthrax LF CP1 – blocks anthrax lethal factor protease; shares compounds with BoNT F protease; multiplex microsphere protease cleavage assay, LF; inhibition, % at 10 µM; 720 tested, under 10 active; AID 602142; call rule not given here
* marks the source's active call; other numbers are inactive results; ? = inconclusive; . = no result shown; + = active, no number. Rows were chosen to be rich in hits. Some 3.7% of all compounds tested hit in one or more screens of this group. Unless noted, no stated cut-off is given here; in the data, active means inhibition above about 30%; inconclusive means no clear call, values can overlap the other calls; inactive means below that.

SMILES	BoNT F protease	Autofluor counter	MazF activator	Anthrax LF inh2	BoNT A protease	BoNTA LC inh 1	BoNT-F LC CP1	Anthrax LF CP1
COc1ccccc1NC(=O)CS(=O)(=O)c1cn(CC(=O)N(C(C)C)C(C)C)c2ccccc12	1.5	6094	2.3	-1.1	-0.1	.	.	.
O=C(COc1ccccc1)NCc1n[nH]c(=S)n1-c1ccccc1	46.6*	4390	1.5	0.7	7.4	0.7	-0.4	-0.2
O=C(NCCC1CCCC1)c1cccs1	?	3779	8.7	31.2*	?	-0.1	1.0	-1.4
O=C(CSCc1ccc(Br)cc1)N1CCOCC1	-1.8	10667	5.3	-0.3	-0.3	.	.	.
O=C1CN(C(=O)c2ccc(Cl)c([N+](=O)[O-])c2)c2ccccc2N1	5.9	3053	6.6	32.1*	0.6	0.2	0.3	0.6
O=C1Nc2ccc(Br)cc2C1(O)c1ccccc1 (centres undefined)	-6.3	4209	0.4	6.9	-5.3	.	.	.
COc1ccc(-n2nc(C(=O)NCC(=O)NCc3cccc(F)c3)c3ccccc3c2=O)cc1Cl	36.3*	6493	2.8	2.0	3.2	-2.9	-23.9	-0.7
O=C(O)c1ccc(NS(=O)(=O)c2ccc(Cl)c(C(=O)Nc3ccccc3)c2)cc1	?	3179	4.1	14.7	-0.5	0.4	0.2	1.3
CCCNC(=O)Cn1cnc2sc(C(=O)N3CCCC(C(=O)OCC)C3)c(C)c2c1=O (centres undefined)	7.5	4611	11.8	3.5	0.2	.	.	.
CCOC(=O)CCCCC(=O)c1[nH]c(=O)[nH]c1CSc1nc2ccccc2[nH]1	36.5*	7134	-11.2	0.3	5.0	-0.4	-5.9	-3.2
CCCCOc1ccc(C(=O)N2CCN(c3ccc(N4CCOCC4)nn3)CC2)cc1	59.2*	?	0.2	23.3	7.9	1.0	-2.6	2.0
O=C(COC(=O)c1ccccc1O)Nc1ccc(OC(F)F)cc1	-14.5	4797	1.0	-1.0	0.0	.	.	.
CCOC(=O)[C@]12CCC=C1N(Cc1ccc(Cl)cc1Cl)C(=O)[C@H](CC(=O)N1CCSCC1)C2	10.2	4479	.	-12.2	0.1	.	.	.
Cc1ccc(NC(=O)CN2CCN(C(=O)c3ccco3)CC2)cc1S(=O)(=O)N(C)C	2.0	3509	4.3	11.7	-0.4	.	.	.
Cc1ccc(SCCC(=O)Nc2ccccc2C(=O)NC2CCCCC2)cc1	39.2*	2115	-2.0	0.2	3.5	-2.7	-8.2	-1.4
COc1cccc(C(=O)NCCn2ccc3ccccc32)c1	3.0	5004	2.8	3.9	4.0	0.7	-1.5	3.0
CC(C(=O)NCc1ccccc1Cl)n1cc([N+](=O)[O-])cn1 (centres undefined)	37.7*	3781	4.8	-15.1	-1.0	0.5	-3.7	-0.7
O=C(O)CSc1nnc(-c2ccc(Cl)cc2)n1-c1ccccc1	35.7*	4072	.	-3.1	-0.4	-1.3	3.1	-3.4
Cc1cc(O)c(C(=O)/C=C/c2ccc(Cl)cc2)c(=O)o1	?	3737	-3.7	6.5	-0.8	.	.	.
CC1=C(C(=O)N(C)C)CC(CC(=O)NCCN2CCOCC2)C(=O)N1Cc1ccc(C(C)(C)C)cc1 (centres undefined)	-4.4	3806	9.2	-3.9	-0.1	.	.	.
Cc1ccccc1NC(=O)N1CCCC(c2nc(-c3ccc(F)cc3)no2)C1 (centres undefined)	-4.8	9980	2.8	-4.3	-0.8	.	.	.
COc1ccc(NC(=O)c2cc(C3CCCCN3S(=O)(=O)Cc3ccccc3)on2)c(C)c1 (centres undefined)	2.0	3807	.	2.6	-0.2	.	.	.
O=C1CNCc2[nH]c3ccccc3c2N1c1ccccc1	-7.9	9946	-2.4	21.1	33.2*	0.4	-9.8	-3.3
CC1Oc2ccccc2N(CC(=O)NC2CCCC2)C1=O (centres undefined)	35.4*	3948	4.2	-0.6	0.9	-2.2	-3.0	2.8
CCNC(=O)C1(C)CCN(C(=O)c2ccccc2OC(F)(F)F)C1 (centres undefined)	0.6	3397	.	2.0	0.2	.	.	.
Cn1cnc([N+](=O)[O-])c1Sc1nc2ccccc2[nH]1	4.5	4159	2.5	33.8*	-0.6	0.5	-3.0	-0.4
CS(=O)(=O)Nc1ccccc1C(=O)Nc1cccc(Cl)c1	52.6*	5367	-5.6	7.5	?	0.2	-1.3	2.8
CC1CC(C)CN(C(=O)CCC(=O)Nc2nnc(C(C)C)s2)C1 (centres undefined)	1.5	4072	-0.2	-1.0	0.3	.	.	.
Cc1ccc(C(=O)CC(=O)c2cc(Cl)ccc2O)cc1	-0.7	10212	1.0	-4.6	-0.9	.	.	.
